Screens as filed in PubChem BioAssay.
DAX1 inh-1: inhibitors of DAX1 repression of SF-1 activated StAR promoter; HEK293T StAR-luciferase reporter, SF-1/DAX-1 repression relief; 370,000 compounds, 1.1% hits; inhibition, % at 6.8 µM;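 active means inhibition above the mean over all tested compounds plus 3 SD, cut at about 3.6% in these data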;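 further: higher inhibition means more luminescence from relief of DAX-1 repression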
hcDAF-12 act: activators of H. contortus DAF-12 nuclear receptor. HEK293 hcDAF-12 lit1-tk-luc reporter, luminescence; 0% DMSO, 100% Δ7-dafachronic acid. AID 652067. activation, % at 6.8 µM. 370,000 compounds, 1.4% hits;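 active means activation above the mean of all tested compounds plus 3 SD, cut at about 5.5% in these data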
DAX1 inh-2: inhibitors of human orphan nuclear receptor DAX1 (NR0B1) | P51843 | HEK293 Gal4-DAX1 luciferase reporter, luminescence | inhibition, % at 6.75 µM | 340,000 compounds, 0.99% hits | AID 504766;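 active means inhibition above the mean over all tested compounds plus 3 SD, cut at about 4.2% in these data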;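 further: inhibition shows as a rise in luminescence from relieved DAX1 repression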
ssDAF-12 act: S. stercoralis DAF-12 activation, primary screen | HEK293 ssDAF-12/GRIP1 lit1-tk-luc reporter, luminescence; % of 3 µM dafachronic acid response | activation, % at 6.8 µM | 370,000 compounds, 1% hits;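 active means activation above the mean over all tested compounds plus 3 SD, cut at about 0.9% in these data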
hgDAF12 agonist: agonists of H. glycines DAF-12 nuclear receptor. HEK293 GAL4-hgDAF12 UAS-luciferase reporter, agonist luminescence; normalized to butyrate control. activation, % at 6.8 µM. 370,000 compounds, 1.8% hits;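 active means activation above a cutoff set at the mean of all screened compounds plus 3 SD, cut at about 10% in these data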
Rev-erbA mod: Rev-erb alpha (human) modulation; Rev-erbα–FITC-DNA binding, fluorescence polarization, 90 min; 370,000 compounds, 0.79% hits; P20393; AID 1259318; activity, % at 10 µM;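 active means activity above about 14%, limit read from the data; passing the limit was not always enough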
hgDAF12 ag: confirmation of H. glycines DAF-12 agonists | shares compounds with hgDAF12 agonist | HEK293 GAL4-hgDAF12 luciferase reporter, agonist mode; percent of butyrate response | activation, % at 6.8 µM | 3,300 compounds, 80% hits | AID 743050;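 active means mean activation over triplicate wells above the hit cutoff derived from the earlier primary screen, cut at about 11% in these data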
LXRb DAF12 ctr: activates human LXR-beta, counter-screen for DAF-12 agonists. HEK293 Gal4-LXR luciferase reporter, 24 h. activation, % at 6.8 µM. 3,300 tested, under 10 active. shares compounds with hgDAF12 agonist;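 active means mean activation of the triplicate above a set limit carried over from the primary screen, none filed active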
Target sequence (P55055 whole entry, looked up, the tested form may be a part): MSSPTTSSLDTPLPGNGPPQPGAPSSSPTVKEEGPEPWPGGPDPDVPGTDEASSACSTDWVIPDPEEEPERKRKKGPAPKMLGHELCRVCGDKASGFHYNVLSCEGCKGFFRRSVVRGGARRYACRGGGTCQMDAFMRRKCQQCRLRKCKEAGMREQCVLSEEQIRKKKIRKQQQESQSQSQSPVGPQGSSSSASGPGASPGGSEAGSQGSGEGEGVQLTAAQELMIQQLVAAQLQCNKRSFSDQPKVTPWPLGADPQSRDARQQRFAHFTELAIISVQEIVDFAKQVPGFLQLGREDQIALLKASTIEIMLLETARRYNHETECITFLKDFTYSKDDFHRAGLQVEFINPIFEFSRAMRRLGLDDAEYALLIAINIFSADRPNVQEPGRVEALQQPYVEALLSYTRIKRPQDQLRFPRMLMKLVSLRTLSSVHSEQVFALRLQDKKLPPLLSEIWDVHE
Numbers stand for hits; n = inactive; x = no result shown. This is a sample that favours compounds with a hit; in the whole collection about 4.8% have one here.

SMILES	DAX1 inh-1	hcDAF-12 act	DAX1 inh-2	ssDAF-12 act	hgDAF12 agonist	Rev-erbA mod	hgDAF12 ag	LXRb DAF12 ctr
C=CCN(C)CC#Cc1ccccc1C	n	n	x	n	n	n	x	x
O=C(/C=C/Nc1ccc(Cc2ccc(N/C=C/C(=O)C(F)(F)F)cc2)cc1)C(F)(F)F	n	n	n	n	13.4	n	n	n
Cc1ccc(OCC(=O)Nc2ccccc2F)cc1C	n	n	n	n	16.2	n	12.8	n
Cn1c(-c2ccc(Br)o2)nc2ccccc21	3.7	5.8	n	1.0	15	n	15	n
Cc1cccc(C)c1OCc1cc(C(=O)N2CCC[C@H]2C(N)=O)no1	n	n	n	n	n	n	x	x
Cc1cc(C)n2nc(C(=O)Nc3ccc4c(c3)OCO4)cc2n1	4.2	n	n	n	14.9	n	14.7	n
CCc1nc(SCC(=O)Nc2cc(C)on2)n[nH]1	n	n	n	n	n	n	x	x
CC(=O)Nc1ccc(NC(=O)c2ccc(COc3ccccc3)cc2)cc1	n	n	n	n	n	n	x	x
CC(C)NC(=S)N/N=C/C1=CCC2CC1C2(C)C (stereo not drawn)	n	n	n	n	n	n	x	x
CCN(CC)C(=O)CC[C@H]1CC[C@]2(CCCN(Cc3ccc(OC)cc3)C2)O1	n	n	x	n	n	n	x	x
CC(C)(C)c1ccc(/C=C/C(=O)Nc2cccnc2)cc1	n	n	n	n	16	n	14	n
Cn1nnc(NCc2cc(Br)ccc2OCc2ccccc2F)n1	n	n	n	n	17.5	n	n	n
Cc1ccc(C(=O)Nc2ccc([N+](=O)[O-])cn2)o1	n	n	n	n	13.8	n	n	n
COC(=O)[C@]12CCCCC=C1N(Cc1ccc(OC)cc1)C(=O)[C@@H]2CC(=O)NCC12CC3CC(CC(C3)C1)C2	n	n	x	n	n	n	x	x
COc1cc(/C=N/NC(=O)c2ccccn2)cc2c1OCO2	n	n	n	n	14	n	n	n
COC(C(=O)N/N=C(\C)c1ccc(O)cc1)c1ccccc1 (stereo not drawn)	n	n	n	n	13.8	n	n	n
Cc1ccc(C(=O)Nc2ccc3c(c2)CCC3)o1	n	n	n	n	16	n	22	n
Cc1ncc(CO)c(CNc2ccc(-c3nc4ccccc4[nH]3)cc2)c1O	n	n	n	n	16	n	13	n
O=C(NCCc1c[nH]c2ccccc12)OCc1cn(-c2cccc(C(F)(F)F)c2)nn1	n	n	x	n	n	n	x	x
CCOC(=O)c1ccc2nc3c(cc2c1)CCS3	n	n	n	n	15.6	n	11.3	n
C=CCNc1cccc2c1S(=O)(=O)N[C@@H](Cc1ccccc1)CO2	n	n	x	n	n	n	x	x
Cc1cc(C(=O)CN2C(=O)c3cccc(N)c3C2=O)c(C)n1Cc1cccs1	4.1	6.0	n	1.0	15	n	15	n
COCCn1c(C)cc(C(=O)COC(=O)c2ccc(-n3nc(C)cc3C)cc2)c1C	n	n	n	n	n	n	x	x
COC(=O)c1ccc(S(=O)(=O)N2CCC(NC(=O)Cc3ccccc3)CC2)cc1	n	n	x	n	n	n	x	x
CCSc1nc2ccccc2[nH]1	n	n	n	n	n	n	x	x
O=C(Cc1c[nH]c2ccccc12)Nc1ccc(Nc2cccnc2)cc1	n	n	x	n	n	n	x	x
c1coc(CNc2nc3ccccc3s2)c1	n	8.8	6.5	1.9	16	n	17	n
COC[C@@H](O)[C@H]1OCc2cc(OC)ccc2[C@@H]1/C=C/c1ccccc1	n	n	x	n	n	n	x	x
